CatL block: inhibitors of human cathepsin L, biochemical. Procathepsin L (Homo sapiens), P07711. purified cathepsin L, fluorogenic substrate, fluorescence. inhibition, %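 (tested at 10 µM)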. 0.17% of 58,000 active. AID 460, 2006; in the data active means inhibition above about 45%
CatB inh: human cathepsin B inhibitors, primary screen, biochemical, fluorogenic substrate. P07858. purified cathepsin B, fluorescence. inhibition, %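 (tested at 10 µM)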. 0.1% of 63,000 active; in the data active means inhibition above about 21%
C1s inh: complement C1s protease inhibitors, primary screen, biochemical, 10-compound mixtures | purified C1s, fluorogenic AMC substrate, pooled mixtures | mean inhibition % of two 10-compound mixtures (hits give high values), % at 5 µM (by protocol) | 0.16% of 62,000 active | Complement C1s subcomponent (Homo sapiens), P09871 | AID 538, 2006;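 active means inhibition above 20% in each of the two 10-compound mixture wells holding the compound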
CatB mixtures: cathepsin B inhibitors from pooled compounds, primary screen, biochemical, compound mixtures, AMC fluorescence; P07858; Purified cathepsin B, AMC dipeptide fluorescence; inhibition, %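 (ten-compound pools at 5 µM per compound and 50 µM total)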; 0.06% of 62,000 active; AID 488, 2006; in the data active means inhibition above about 22%, passing the limit was not always enough; inconclusive means no clear call, values can overlap the other calls
CatS inh: inhibitors of human cathepsin S, biochemical, compound mixtures; 0.06% of 62,000 active; recombinant cathepsin S, AMC dipeptide fluorescence, pooled mixtures; P25774; inhibition, %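 (tested at 5 µM per compound within 10-compound mixtures)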; in the data active means inhibition above about 32%, passing the limit was not always enough; inconclusive means no clear call, values can overlap the other calls
CatG inh: human cathepsin G inhibitors, primary screen, biochemical, pooled compound mixtures, AMC fluorescence | purified enzyme, AMC-tetrapeptide fluorescence | P08311 | inhibition, % at 5 µM (by protocol) | 0.2% of 62,000 active;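 active means inhibition above 20% in each of the two mixture wells holding the compound; inactive means inhibition of 20% or less in either well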
Target sequence (P08311 21-244 limits assumed): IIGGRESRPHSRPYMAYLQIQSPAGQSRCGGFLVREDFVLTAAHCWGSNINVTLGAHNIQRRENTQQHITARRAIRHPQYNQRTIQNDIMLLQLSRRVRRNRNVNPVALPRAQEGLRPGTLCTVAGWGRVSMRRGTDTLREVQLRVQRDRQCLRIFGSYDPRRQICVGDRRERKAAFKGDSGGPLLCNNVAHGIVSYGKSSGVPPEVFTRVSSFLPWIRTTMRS
Hits are given with their value; – = inactive; ? = inconclusive; · = no result shown. A selection: hits, their analogues and other compounds. The true share with any hit is near 0.58%.

SMILES | CatL block | CatB inh | C1s inh | CatB mixtures | CatS inh | CatG inh
Cn1c(C(=O)NCCN2CCN(Cc3ccccc3)CC2)cc2c(=O)n(C)c3ccccc3c21 | – | – | – | – | 58 | –
CCc1cc(=O)oc2cc(C)cc(OC(=O)c3ccco3)c12 | – | – | 38 | – | – | –
O=C(O)c1ccccc1C(=O)NCc1ccccc1 | – | – | – | – | – | –
COC(=O)c1ccc(NC(=O)c2ccc(CN3CCOCC3)cc2)cc1 | 84 | – | – | – | – | –
COc1cccc(Cn2c(-c3nonc3N)nc3ccccc32)c1 | 50.2 | 39.1 | – | – | – | –
C=CCOc1c(Br)cc(CNn2nnnc2N)cc1OC | – | – | – | – | – | –
CCOC(=O)Cc1nnc(NC(=O)C(CC)Sc2nnc3c4ccccc4n(C)c3n2)s1 (centres undefined) | – | – | 22 | – | – | –
COc1ccc(C(=O)c2no[n+]([O-])c2C(=O)c2ccc(OC)cc2)cc1 | – | 31.0 | – | 37.0 | – | –
COC(=O)C1=C(NC(=O)c2cccc(C)c2)CCS1 | – | – | – | – | – | –
COc1cccc(NC2=NCC(=O)N2Cc2cccs2)c1 | 73 | – | – | – | – | –
CCOC(=O)c1sc(=NC(=O)c2ccc(S(=O)(=O)N3CC(C)OC(C)C3)cc2)n(C)c1C (centres undefined) | – | 43 | – | – | – | –
Cc1ccc(SCC(=O)NCc2ccco2)cc1 | – | – | – | – | – | –
Cn1c(C(=O)NCCN2CCCCCC2)cc2c(=O)n(C)c3ccccc3c21 | – | – | – | – | 69 | –
O=C(c1csc2ccccc12)N1CCCCCC1 | – | – | – | – | – | –
Cc1ccccc1S(=O)(=O)NC1OC(=O)C(Cl)=C1Cl (centres undefined) | – | – | – | – | – | –
O=C(O)c1ccccc1C(=O)NCc1ccc(F)cc1 | – | 21 | – | – | – | –
N#Cc1c(N)sc(=S)c2c1CCN(Cc1ccccc1)C2 | 47 | 80 | – | – | 75 | –
O=C(C(Cc1ccccc1)N1C(=O)C2C3C=CC(C3)C2C1=O)N1CCCCCC1 (centres undefined) | – | – | – | – | – | –
CC1CCN(CCCNC(=O)c2cc3c(=O)n(C)c4ccccc4c3n2C)CC1 | – | – | – | – | ? | –
C/C(N)=N\S(=O)(=O)c1ccc(Cl)cc1 | – | 29 | – | – | – | –
CC(=O)Nc1c(C(=O)c2ccccc2)oc2ccccc12 | 104 | – | – | – | ? | –
COc1ccccc1-c1cc(C(F)(F)F)nc(N2CCN(c3ccccc3)CC2)n1 | 105 | – | – | – | – | –
CCOc1ccc(NS(=O)(=O)c2ccc(NS(C)(=O)=O)cc2)cc1 | 76 | – | – | – | – | –
C=COCCn1c(-c2nonc2N)nc2ccccc21 | 85.5 | – | – | 55.1 | ? | –
CC1CCCCN1Cc1nc2c(c(=O)n(C)c(=O)n2C)n1Cc1cccc2ccccc12 (centres undefined) | – | – | – | – | – | –
SMILES | CatL block | CatB inh | C1s inh | CatB mixtures | CatS inh | CatG inh
O=C(Nc1cccc(F)c1)C1C2C=CC3(CN(CCCN4CCOCC4)C(=O)C13)O2 (centres undefined) | – | – | – | – | – | –
CCc1ccccc1N(C(=O)c1cccs1)C1C=CS(=O)(=O)C1 (centres undefined) | – | – | 60.2 | – | – | –
CCCc1cc(C(=O)NCCc2ccccc2)no1 | · | – | – | – | – | –
CC(=O)Nc1ccc(S(=O)(=O)/N=C2\SCCN2S(=O)(=O)c2ccc(NC(C)=O)cc2)cc1 | 79 | – | – | – | – | –
COC(=O)c1ccc2c(c1)NC(=O)C(N1CCCC1)S2 (centres undefined) | 63.0 | – | – | – | – | –
CC(C)CCNC(=O)[C@H](CC(C)C)NC(=O)[C@H]1O[C@@H]1C(=O)O | 99 | · | – | 100 | · | –
COc1ccc(CNc2nc3c(c(C(F)(F)F)n2)CCCCC3)cc1 | – | – | – | – | – | –

Compound activity (PubChem BioAssay)
